Data reported in article PMC5540273 (PLoS ONE, 2017).

System: EPHA1
Conditions: concentration: 1 μM, replicates: in singlicate; n = 1
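Note: KINOMEscan kinase panel screen.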

SMILES | %Inh
CCn1c(-c2ccoc2)nc2cnccc21 [SB-733887] | 9%
O=c1cc(N2CCOCC2)nc2n(Cc3ccc(F)c(Cl)c3)ccn12 [GSK2297099] | 12%
Cc1cccc(-c2nc(Nc3ccc4c(cnn4C)c3)c3ccccc3n2)n1 [GW876731] | 6%
Cl.NS(=O)(=O)c1cccc(Nc2cc(-c3ccc(F)cc3)n[nH]2)c1 [GW824645] | 0%
COc1cc(Nc2nccc(N3CCC(NC(=O)C4COc5ccccc5O4)C3)n2)cc(OC)c1OC (centres unmarked) [GSK1379761] | 1%
COC(=O)c1c(-c2ccccc2)c2cc(Br)ccc2c(=O)n1Cc1ccc(NC(=O)CCC(=O)O)cc1 | 24%
CN1C(=O)C(Nc2cc(Cl)c(O)c(Cl)c2)=C(c2ccc(Cl)cc2)C1=O [SB-404321] | 0%
CCC(=O)c1c(-c2ccccc2)c2cc(Cl)ccc2c(=O)n1Cc1cc(S(C)(=O)=O)n(CC(N)=O)n1 | 0%
Nc1ncnc2c1ncn2-c1ccc(Cl)cc1 [AH2635] | 0%
O=C(NCc1cccs1)c1cc(C(=O)c2c(Cl)cccc2Cl)c[nH]1 [GW823670] | 0%
CCn1c(-c2nonc2N)nc2ccccc21 [SB-693162/GW549034] | 0%
O=C(NCCNc1ccnc(Nc2ccc(F)cc2)n1)Nc1ccc2c(c1)OCO2 [GSK1379882] | 15%
COc1ccc(Nc2nccc(N3CCC(NS(=O)(=O)c4ccc(NC(C)=O)cc4)C3)n2)cc1 (centres unmarked) [GSK1379729] | 23%
COc1cc2nccc(Nc3cccc(Oc4ccccc4)c3)c2cc1OC.Cl [GW284543] | 10%
